Calls of active or inactive are those of the source. Unless noted, how the calls were made is not given here.
Columns and labels:
[1] = anti-His antibody binders, primary screen, artefact control for SMM control protein annotation, biochemical, small-molecule microarray, 635 nm fluorescence (AID 1128); details: anti-His Alexa647 antibody binding, higher = more signal;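 further: score merges feature fluorescence with signal-to-noise for each printed compound spot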
[2] = system: Human papillomavirus type 1a E7 protein (residues 1-88); test: HPV1a E7 small-molecule binders, primary screen, biochemical, small-molecule microarray, residues 1-88, 635 nm (AID 1129); details: small-molecule microarray binding, fluorescence 635 nm; higher = more signal
[3] = molecular target: Focal adhesion kinase 1 (Homo sapiens) (UniProt Q05397); test: small-molecule microarray binders of FAK, primary screen, biochemical, 635/667 nm fluorescence, BSA, DTT (AID 1130); details: PTK2 binding, 635 nm fluorescence, higher = more signal;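 further: composite of spot emission at 667 nm and signal to noise over triplicate slides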
Sequence of Focal adhesion kinase 1 (Homo sapiens) (Q05397 whole entry, looked up): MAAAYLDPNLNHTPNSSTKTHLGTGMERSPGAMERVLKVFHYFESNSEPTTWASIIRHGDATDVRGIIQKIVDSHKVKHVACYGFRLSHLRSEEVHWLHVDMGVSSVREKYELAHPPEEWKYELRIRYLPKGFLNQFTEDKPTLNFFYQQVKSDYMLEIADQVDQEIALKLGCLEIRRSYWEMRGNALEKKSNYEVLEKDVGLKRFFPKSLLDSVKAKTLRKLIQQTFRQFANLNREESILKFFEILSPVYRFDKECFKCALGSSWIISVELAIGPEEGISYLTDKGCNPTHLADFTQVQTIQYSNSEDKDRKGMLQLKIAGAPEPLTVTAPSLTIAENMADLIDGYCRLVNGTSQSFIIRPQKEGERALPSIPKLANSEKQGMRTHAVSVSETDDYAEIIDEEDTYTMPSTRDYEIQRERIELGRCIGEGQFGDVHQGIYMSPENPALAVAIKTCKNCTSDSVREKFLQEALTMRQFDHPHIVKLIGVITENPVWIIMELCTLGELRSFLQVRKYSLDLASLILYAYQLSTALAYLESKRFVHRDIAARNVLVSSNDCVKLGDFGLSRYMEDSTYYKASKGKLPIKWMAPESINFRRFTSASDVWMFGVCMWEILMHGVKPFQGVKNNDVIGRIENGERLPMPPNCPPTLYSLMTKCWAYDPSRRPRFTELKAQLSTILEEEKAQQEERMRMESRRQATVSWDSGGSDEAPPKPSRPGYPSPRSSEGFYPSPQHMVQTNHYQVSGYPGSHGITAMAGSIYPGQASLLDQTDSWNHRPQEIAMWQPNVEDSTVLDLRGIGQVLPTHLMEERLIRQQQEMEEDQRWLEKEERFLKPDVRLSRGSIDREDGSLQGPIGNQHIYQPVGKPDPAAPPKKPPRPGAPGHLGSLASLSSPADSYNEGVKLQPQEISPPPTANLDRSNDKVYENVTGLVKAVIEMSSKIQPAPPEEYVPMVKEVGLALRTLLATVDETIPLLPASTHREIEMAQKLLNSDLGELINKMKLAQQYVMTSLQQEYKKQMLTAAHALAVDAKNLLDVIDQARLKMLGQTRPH

[4] = system: Fibrinogen (Alexa647-labelled); test: fibrinogen binders on compound microarrays, profiling panel, artefact control for SMM control-protein annotation, biochemical, small-molecule microarray, 635/667 nm fluorescence (AID 1131); details: fibrinogen-A647 binding fluorescence, higher = more signal;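 further: z-score merges 667 nm fluorescence with per-spot signal-to-noise over triplicate slides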
[5] = molecular target: Follistatin (Homo sapiens) (UniProt P19883); test: follistatin binders on small-molecule microarrays, primary screen, biochemical, small-molecule microarray, 635/667 nm fluorescence (AID 1132); details: FST binding, 635 nm fluorescence, higher = more signal
Sequence of Follistatin (Homo sapiens) (P19883 whole entry, looked up): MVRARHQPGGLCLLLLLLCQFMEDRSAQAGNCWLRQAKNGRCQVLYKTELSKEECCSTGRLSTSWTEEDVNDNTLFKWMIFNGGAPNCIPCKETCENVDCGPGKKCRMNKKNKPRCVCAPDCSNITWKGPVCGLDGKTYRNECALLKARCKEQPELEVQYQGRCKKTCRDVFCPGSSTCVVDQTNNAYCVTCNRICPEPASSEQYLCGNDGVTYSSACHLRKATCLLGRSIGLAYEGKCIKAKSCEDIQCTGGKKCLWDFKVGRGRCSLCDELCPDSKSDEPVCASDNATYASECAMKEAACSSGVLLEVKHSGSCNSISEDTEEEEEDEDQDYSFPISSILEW

[6] = molecular target: Fibroblast growth factor 2 (Homo sapiens) (UniProt P09038); test: FGF2 binders on small-molecule microarrays, primary screen, biochemical, small-molecule microarray, 635/667 nm fluorescence (AID 1133); details: small-molecule microarray binding, FGF2, fluorescence 635/667; higher = more signal
Sequence of Fibroblast growth factor 2 (Homo sapiens) (P09038 whole entry, looked up): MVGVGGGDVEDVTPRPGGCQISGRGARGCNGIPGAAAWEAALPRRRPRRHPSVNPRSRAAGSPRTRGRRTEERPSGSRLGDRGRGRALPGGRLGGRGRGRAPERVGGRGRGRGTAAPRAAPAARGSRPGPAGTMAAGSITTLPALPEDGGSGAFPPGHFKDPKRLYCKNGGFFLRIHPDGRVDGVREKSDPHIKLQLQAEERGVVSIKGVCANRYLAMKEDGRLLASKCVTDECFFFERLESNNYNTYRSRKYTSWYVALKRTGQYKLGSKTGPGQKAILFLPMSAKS

[7] = mitochondrial membrane potential change in A549 cells, profiling panel, cell-based, JC-1 fluorescence, basal, 24 h, 100 nL (AID 1138); details: higher = more signal;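 further: A549 lung adenocarcinoma cells under basal conditions with no added stimulus; test concentration not given here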
[8] = system: Lefty1; test: Lefty1 binders on small-molecule microarrays, primary screen, biochemical, small-molecule microarray, 635/667 nm fluorescence (AID 1139); details: small-molecule microarray binding, fluorescence 635/667; higher = more signal
[9] = system: wheat germ agglutinin (Triticum aestivum), Alexa647-labelled; test: wheat germ agglutinin binders on compound microarrays, profiling panel, artefact control for SMM control-protein annotation, biochemical, small-molecule microarray, 635/667 nm fluorescence (AID 1140); details: WGA-A647 binding, 635 nm fluorescence, higher = more signal;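 further: score merges 667 nm feature emission with signal to noise over triplicate slides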
[10] = molecular target: Luciferin 4-monooxygenase (Photinus pyralis) (UniProt P08659); test: firefly luciferase enzyme inhibitors, primary screen, biochemical, luminescence, purified enzyme, 2006 set (AID 1141); details: SteadyGlo luminescence, 30 min, higher = more signal, called active from +8 up or from −8 down;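 further: cell-free assay with purified firefly luciferase at 100 ng per well in PBS; test concentration not given here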
Sequence of Luciferin 4-monooxygenase (Photinus pyralis) (P08659 whole entry, looked up): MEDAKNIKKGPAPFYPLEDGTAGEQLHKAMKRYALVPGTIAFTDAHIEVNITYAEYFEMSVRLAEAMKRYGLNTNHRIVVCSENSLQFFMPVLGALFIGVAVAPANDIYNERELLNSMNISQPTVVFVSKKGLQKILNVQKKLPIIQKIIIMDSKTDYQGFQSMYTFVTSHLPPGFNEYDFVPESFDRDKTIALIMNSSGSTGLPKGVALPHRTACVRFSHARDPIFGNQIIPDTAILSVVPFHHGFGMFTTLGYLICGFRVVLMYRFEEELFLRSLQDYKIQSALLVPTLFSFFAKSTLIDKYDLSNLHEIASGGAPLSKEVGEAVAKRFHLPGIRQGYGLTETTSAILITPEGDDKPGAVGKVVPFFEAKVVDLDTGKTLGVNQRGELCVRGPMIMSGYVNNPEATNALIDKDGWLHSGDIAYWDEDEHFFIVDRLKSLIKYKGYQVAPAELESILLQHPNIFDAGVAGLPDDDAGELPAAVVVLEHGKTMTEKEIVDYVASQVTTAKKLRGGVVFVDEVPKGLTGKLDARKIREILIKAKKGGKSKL

[11] = system: Wnt5a (protein binding on small-molecule microarray); test: Wnt5a binders on small-molecule microarray, primary screen, biophysical, 635/667 nm fluorescence (AID 1142); details: 635 nm fluorescence, higher = more signal;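 further: fluorescence read at 667 nm with signal to noise per printed feature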
[12] = cell viability in Huh7 cells, primary screen, cytotoxicity control for HCV replication inhibitor project, CellTiter-Glo luminescence, basal, 48 h (AID 1143); details: Huh7 HCV replicon, higher = more signal, called active from +8 up or from −8 down;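 further: Huh7 hepatoma cells carrying a hepatitis C replication reporter with no stimulus; test concentration not given here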
[13] = P. aeruginosa biofilm formation inhibitors, primary screen, PAO1 strain, BacTiter-Glo luminescence, LB-PBS (AID 1144); details: 12 h, higher = more signal
[14] = CREB reporter modulators without forskolin, primary screen, cell-based, PC12, CRE-LacZ reporter, unstimulated (AID 1145); details: no forskolin, luminescence, 4.5 h, higher = more signal, called active from +8 up or from −8 down
[15] = CREB reporter modulators under forskolin, primary screen, cell-based, PC12, CRE-LacZ reporter, forskolin-stimulated (AID 1146); details: luminescence, 4.5 h, higher = more signal, called active from +8 up or from −8 down;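 further: PC12 cells with 6xCRE LacZ reporter stimulated by forskolin 10 µM; beta-galactosidase reporter signal reflecting CREB driven transcription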
[16] = molecular target: Streptavidin (Streptomyces avidinii) (UniProt P22629); test: streptavidin binders on small-molecule microarray, primary screen, artefact control for SMM compound annotation, biophysical, 635/667 nm fluorescence (AID 1147); details: streptavidin binding, higher = more signal;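 further: signal reflects streptavidin binding to arrayed compounds as a control protein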
Sequence of Streptavidin (Streptomyces avidinii) (P22629 whole entry, looked up): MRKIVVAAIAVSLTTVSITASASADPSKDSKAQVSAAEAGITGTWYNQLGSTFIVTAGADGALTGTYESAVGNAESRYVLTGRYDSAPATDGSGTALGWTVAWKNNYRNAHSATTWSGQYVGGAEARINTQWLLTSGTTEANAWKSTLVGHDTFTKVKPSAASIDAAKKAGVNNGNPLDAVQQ

[17] = small-molecule binders of probe aInhba, primary screen, biochemical, small-molecule microarray, 635/667 nm fluorescence (AID 1148); details: higher = more signal;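 further: score merges 667nm spot fluorescence with signal-to-noise for antibody binding to printed compounds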
[18] = molecular target: Torsin-1A (Homo sapiens) (UniProt O14656); test: torsin A binders from cell lysate, primary screen, small-molecule microarray, wild-type, 635/667 nm (AID 1149); details: COS7 hTOR1A-WT lysate, 635 nm fluorescence, higher = more signal
Sequence of Torsin-1A (Homo sapiens) (O14656 whole entry, looked up): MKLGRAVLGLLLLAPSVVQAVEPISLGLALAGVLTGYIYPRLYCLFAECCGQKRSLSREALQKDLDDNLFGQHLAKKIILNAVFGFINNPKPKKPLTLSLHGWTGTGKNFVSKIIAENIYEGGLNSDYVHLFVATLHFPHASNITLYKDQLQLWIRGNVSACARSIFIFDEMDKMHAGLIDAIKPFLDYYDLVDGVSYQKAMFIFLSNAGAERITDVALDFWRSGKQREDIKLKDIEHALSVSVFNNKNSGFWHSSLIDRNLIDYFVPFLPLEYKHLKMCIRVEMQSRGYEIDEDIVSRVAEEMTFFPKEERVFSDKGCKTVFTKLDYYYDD

[19] = molecular target: Torsin-1A (Homo sapiens) (UniProt O14656); test: small-molecule binders of mutant TOR1A in lysate, primary screen, cell lysate, small-molecule microarray, COS7 lysate, 635/667 nm fluorescence (AID 1150); details: COS7 hTOR1A mutant lysate, 635 nm fluorescence, higher = more signal;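 further: score pools 667 nm emission and signal to noise measuring lysate protein binding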
[20] = system: Sonic hedgehog protein (Shh); test: small-molecule binders of Shh protein, primary screen, biochemical, small-molecule microarray, 635/667 nm fluorescence (AID 1151); details: small-molecule microarray binding, 635 nm fluorescence; higher = more signal;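 further: Shh protein binding to compounds spotted on small-molecule microarray slides; score combines spot fluorescence intensity with signal-to-noise across triplicate slides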

| SMILES | composite z-score [1] | composite z-score [2] | composite z-score [3] | composite z-score [4] | composite z-score [5] | composite z-score [6] | z-score [7] | composite z-score [8] | composite z-score [9] | z-score [10] | composite z-score [11] | z-score [12] | z-score [13] | z-score [14] | z-score [15] | composite z-score [16] | composite z-score [17] | composite z-score [18] | composite z-score [19] | composite z-score [20] |
| --- | --- | --- | --- | --- | --- | --- | --- | --- | --- | --- | --- | --- | --- | --- | --- | --- | --- | --- | --- | --- |
| C[C@]1(C(=O)NC2CC2)c2ccccc2C(=O)N(Cc2cc(C(F)(F)F)cc(C(F)(F)F)c2)[C@H]1c1ccc(CO)cc1 | 1.86 | 1.11 | -0.0326 | 0.657 | 1.31 | 0.998 | 1.73 | 0.539 | 0.772 | -1.07 (inactive) | 0.46 | -1.38 (inactive) | 0.501 (inactive) | -0.825 (inactive) | -1.25 (inactive) | 0.0956 | 0.225 | 0.372 | 0.329 | -0.0874 |
| C=CC[C@@]1(C(N)=O)N=C(c2ccc(OCCCO)cc2)O[C@@H]1c1ccccc1CN=[N+]=[N-] | 2.78 | 1.17 | -0.111 | 0.968 | 1.08 | 0.107 | -0.95 | -0.344 | 1.52 | -1.35 (inactive) | 0.186 | -3.34 (inactive) | -0.58 (inactive) | 1.8 (inactive) | -1.35 (inactive) | 0.456 | 0.233 | 0.183 | 0.0254 | -0.776 |
| [N-]=[N+]=NCc1ccccc1C[C@@]1(C(=O)NCC(O)CO)N=C(c2ccc(OCCCO)cc2)O[C@@H]1c1ccccc1N=[N+]=[N-] (stereo not given in full) | 2.41 | 1.22 | 1.22 | 0.962 | 1.38 | 1.58 | -0.043 | -0.709 | 1.15 | -3.13 (inactive) | 0.63 | -3.67 (inactive) | -0.68 (inactive) | 0.209 (inactive) | -1.57 (inactive) | 1.89 | 0.475 | 0.73 | 1.07 | -0.762 |
| C=CCOC(=O)[C@H]1[C@@H]2C(=O)O[C@@H](c3ccccc3)[C@@H](c3ccccc3)N2[C@@H](c2ccc(OCCOC(=O)[C@@H]3C[C@@H]4C(=O)N[C@@H](CCCCN(C)C)C(=O)N4[C@@H]3c3ccc(O)cc3)cc2)[C@]12C(=O)Nc1ccc(I)cc12 | 2.26 | 1.22 | 0.565 | 0.733 | 1.16 | 1.57 | -1.63 | 1.54 | 0.81 | -4.39 (inactive) | 0.451 | -0.135 (inactive) | -1.02 (inactive) | -0.935 (inactive) | 1.04 (inactive) | 0.218 | 0.0082 | 1.22 | 0.671 | 1.71 |
| COc1ccc([C@H]2OC[C@@H]3CC4(CC=CC4)C(=O)N32)cc1 | -0.648 | 0.828 | 0.282 | -0.163 | 1.4 | 0.848 | -0.661 | 1.35 | -0.284 | -0.573 (inactive) | 0.0071 | 0.377 (inactive) | 0.25 (inactive) | 0.236 (inactive) | 0.249 (inactive) | 0.193 | -0.159 | -0.477 | -0.436 | 1.92 |
| COCCCNC(=O)[C@@]1(Cc2ccccc2N=[N+]=[N-])N=C(c2ccc(OCCCO)cc2)O[C@H]1c1ccccc1N=[N+]=[N-] | 1.73 | 1.22 | 0.912 | 0.849 | 1.25 | 0.836 | 0.332 | -0.0542 | 1.02 | -3.37 (inactive) | 0.266 | -4.63 (inactive) | -0.557 (inactive) | 0.834 (inactive) | -0.803 (inactive) | 1.14 | 0.3 | 0.328 | 1.05 | -0.319 |
| CCC(CC)C(O)C1C=CC2C(=O)N(C)C(=O)C2N1Nc1ccccc1 (stereo not given) | 1.02 | 1.08 | 0.43 | 0.964 | 0.895 | -0.194 | -0.513 | 0.434 | 1.1 | -0.445 (inactive) | 0.334 | 0.667 (inactive) | -0.625 (inactive) | 0.822 (inactive) | -0.214 (inactive) | 1.48 | 0.288 | 0.551 | 0.235 | -0.09 |
| COCCCN1C(=O)[C@@]2(Cc3ccccc31)c1ccccc1C(=O)N(Cc1ccccc1C(F)(F)F)[C@H]2c1ccc(CO)cc1 | -0.169 | 0.439 | 0.521 | -0.371 | 1.26 | 1.14 | 0.317 | 0.469 | 0.101 | -0.259 (inactive) | 0.16 | 0.287 (inactive) | -0.169 (inactive) | -0.581 (inactive) | 0.255 (inactive) | 0.147 | 0.331 | -0.0888 | -0.0875 | 0.498 |
| C=CCN1C(=O)[C@]2(O[C@H](CCO)[C@@H]([Si](C)(C)c3ccc(OC)cc3)[C@@H]2C)c2cc(N3C(=O)c4cccc5cccc3c45)ccc21 | 0.987 | 0.98 | 1.05 | 0.541 | 0.644 | 0.65 | -0.855 | 0.777 | 0.393 | -0.225 (inactive) | -0.0476 | -7.91 (inactive) | 0.00752 (inactive) | 23.5 (active) | -2.47 (inactive) | 0.487 | 0.0214 | 1.13 | 0.0015 | 1.84 |

Source: PubChem BioAssay
